The source of these data is PubChem BioAssay (NCATS).

SMILES strings stand for the structures. Records with an inconclusive call do not appear. Calls of active or inactive are those of the source. Unless noted, no rule for the calls is given here.

A short description of assay [1]: qHTS profiling of the MIPE4 collection as inhibitors of Plasmodium falciparum (3D7) proliferation (AID 743344).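 Also: scaled between DMSO vehicle wells and 0.29 µM artemisinin as full inhibition.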 As to conditions: P. falciparum 3D7 in erythrocytes, SYBR Green DNA fluorescence, 72 h; at 28.5 µM unless noted. The method, boiled down: (§1)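 Erythrocytes infected with P. falciparum (0.3% parasitemia, 2.5% hematocrit) incubated with compounds 72 h at 37 C, 5% CO2. Lysis with saponin/Triton buffer containing SYBR Green I, overnight at room temperature in the dark; DNA fluorescence (485/535 nm) normalised to 0.29 uM artemisinin and DMSO.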
A general note: In qHTS, concentration-response curves come from the screen itself.

Assay [2] is described as follows: qHTS profiling of the MIPE4 collection as inhibitors of Plasmodium falciparum (DD2) proliferation (AID 743345). As to conditions: P. falciparum Dd2 in erythrocytes, SYBR Green DNA, 72 h; at 28.5 µM unless noted. The gist of the method: as §1
Assay [3] in a line: qHTS profiling of the MIPE4 collection as inhibitors of Plasmodium falciparum (DD2) proliferation (Rep 2) (AID 743346). The settings on record: P. falciparum Dd2 in erythrocytes, SYBR Green DNA, 72 h; at 28.5 µM unless noted. The gist of the method: as §1
The nature of assay [4]: High-throughput drug toxicity screening in the BPDCN cell line Gen2.2 (AID 1224824).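 Also: cells exposed to compounds for 48 h before reading.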 As to conditions: Gen2.2 BPDCN cells; at 45.8 µM (top of the series) unless noted. The method, boiled down: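 Gen2.2 cells (500/well) in phenol red-free RPMI with 10% FBS were exposed to compounds for 48 h at 37 °C, 5% CO2. Viability was read by CellTiter-Glo luminescence and normalized to DMSO (100%) and 9.2 uM bortezomib (0%).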

The nature of assay [5]: qHTS assay for measurement of the activity of small molecule inhibitors on Zika virus induced Caspase-3 activity in human iPSC derived neural progenitor cells (hNPCs) (AID 1224857; active = well fitted curve in the direction sought with a large enough effect; an effect the other way counts as inactive or inconclusive; also: % of control where 0% means no effect; nearly all actives have a fitted effect of over 65% in size). The gist of the method:
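Values are percent inhibition of virus-induced caspase-3/7 signal, scaled between uninfected cells and ZIKV-infected cells. Infection used 2 FFU/cell for 6 h after 1 h compound exposure.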

The nature of assay [6]: qHTS assay for measurement of the activity of small molecule inhibitors on Zika virus induced Caspase-3 activity in human astrocytoma cells (AID 1224859; active = well fitted curve in the direction sought with a large enough effect; an effect the other way counts as inactive or inconclusive;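 also: plate controls were ZIKV-infected untreated cells for no effect and uninfected cells for full effect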). The gist of the method: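 Compound added 1 h pre-infection; ZIKV 2 FFU/cell on SNB-19 cells, 6 h, 37 C/5% CO2. Caspase-Glo 3/7 luminescence; values as % inhibition of ZIKV-induced caspase activity.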
Assay [7] can be described thus: qHTS Screen of the MIPE 4.0 Collection Against Ewings Sarcoma (TC71) (AID 1259253; active = well fitted curve in the direction sought with a large enough effect; an effect the other way counts as inactive or inconclusive; also: nearly all actives have a fitted effect of over 40% in size; also: potency is read from the fitted curve at half-maximal effect). The method, boiled down: (§2)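 Here, cells in 5% FBS RPMI were exposed for two days (48 h) to compound dilutions added four hours after plating. ATP-based CellTiter-Glo luminescence measured viability, normalized to vehicle and no-cell blanks.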
A short description of assay [8]: qHTS Screen of the MIPE 4.0 Collection Against Ewings Sarcoma (TC32) (AID 1259256; active = well fitted curve in the direction sought with a large enough effect; an effect the other way counts as inactive or inconclusive; also: nearly all actives have a fitted effect of over 45% in size; also: potency is read from the fitted curve at half-maximal effect). The method, boiled down: as §2
Assay [9] in a line: qHTS profiling for inhibitors of Plasmodium falciparum (HB3) proliferation (AID 743324; active = well fitted curve in the direction sought with a large enough effect; an effect the other way counts as inactive or inconclusive;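 also: 100% = DMSO vehicle wells and 0% = artemisinin-treated control wells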). The settings on record: Plasmodium falciparum HB3 blood-stage proliferation; at 28.7 µM (top of the series) unless noted. The method, boiled down: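 P. falciparum HB3 grown in erythrocytes (0.3% parasitemia, 2.5% hematocrit final) with compound for 72 h at 37 C, 5% CO2. Parasite DNA detected by SYBR Green after saponin/triton lysis overnight; normalized to 0.29 uM artemisinin and DMSO.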

Assay [10] is described as follows: qHTS profiling of the MIPE4 collection as inhibitors of Plasmodium falciparum (HB3) proliferation (AID 743347).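 Also: plate controls were DMSO vehicle wells for no effect and artemisinin wells for full effect.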 The settings on record: P. falciparum HB3 in erythrocytes, SYBR Green DNA, 72 h; at 28.5 µM unless noted. The method, boiled down: as §1
Assay [11] can be described thus: qHTS Screen of the MIPE 4.0 Collection Against Ewings Sarcoma (RDES) (AID 1259252; active = well fitted curve in the direction sought with a large enough effect; an effect the other way counts as inactive or inconclusive; also: nearly all actives have a fitted effect of over 35% in size; also: potency is read from the fitted curve at half-maximal effect). The gist of the method: as §2
The nature of assay [12]: qHTS Screen of the MIPE 4.0 Collection Against Ewings Sarcoma (EW8) (AID 1259255; active = well fitted curve in the direction sought with a large enough effect; an effect the other way counts as inactive or inconclusive; also: nearly all actives have a fitted effect of over 35% in size; also: potency is read from the fitted curve at half-maximal effect;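 as to viability: 100% = DMSO-treated cells and 0% = medium-only wells without cells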). The method, boiled down: as §2

With `Cc1ccc2c(c1)C(=O)[C@]1(O)CCN(c3ccccc3)C1=N2`, the parasite growth, % of DMSO control in assay [1] came out at 70.4%. In assay [2], the parasite growth remaining, % of DMSO control (lower = more inhibition) was found to be 90.7%. The compound also had a parasite growth, % of control (lower = inhibition) in [3] of 89.8%. For the same compound, in assay [4], the cell viability, % of control (lower = more cytotoxic) amounted to 91%. The Potency result in [5], in assay [6] and in assay [8] was “inactive” in each case. Besides, the Potency in [7] was 18.7 µM (active).

Regarding `CCc1cc(-c2n[nH]c(C)c2-c2ccc3c(c2)OCCO3)c(O)cc1O`, in assay [9], the remaining proliferation (% of control), lower = more inhibition amounted to 74.6%. This compound gave a parasite growth, % of DMSO control in assay [1] of 49.4%. For the same compound, the parasite growth remaining, % of DMSO control (lower = more inhibition) in [2] was found to be 57.9%. The parasite growth, % of control (lower = inhibition) in assay [3] came to 31.5%. The growth, % of control in assay [10] came to 39.1%. Further, in [4], the cell viability, % of control (lower = more cytotoxic) was found to be 7.68%. Besides, the Potency entry in [5] is “inactive”. For the same compound, the results for the Potency in assay [11] and in assay [8] were 9.35 µM (active) and 4.18 µM (active), respectively.

`C[C@]12CC[C@@H]3c4ccc(O)cc4CC[C@H]3[C@H]1[C@@H](O)[C@@H](O)[C@H]2O` came in with a parasite growth, % of DMSO control in [1] of 5.15%. Also, the parasite growth remaining, % of DMSO control (lower = more inhibition) in assay [2] is 9.25%. The compound further yielded a parasite growth, % of control (lower = inhibition) in assay [3] of 7.28%. Also, in [10], the growth, % of control stood at 2.52%. Moreover, in assay [4], the cell viability, % of control (lower = more cytotoxic) turned out to be 218%. Also, the Potency entry in assay [5] was “inactive”. In addition, the Potency in assay [11] is 20.9 µM (active).

Compound `CN1c2ccccc2C(=O)N2CCc3c([nH]c4ccccc34)C21` (stereo not given) had a parasite growth, % of DMSO control in [1] of 94.3%. Moreover, the parasite growth remaining, % of DMSO control (lower = more inhibition) in [2] came to 103%. Moreover, the parasite growth, % of control (lower = inhibition) in assay [3] was 90.2%. Besides, in [10], the growth, % of control came out at 55%. The cell viability, % of control (lower = more cytotoxic) in assay [4] came to 54.1%. For the same compound, the Potency entry in [5], in [6] and in assay [12] was “inactive” each time. In addition, in assay [8], the Potency is 14.8 µM (active).

For `COc1ccc2cc1Oc1ccc(cc1)C[C@H]1c3cc(c(OC)cc3CCN1C)Oc1c(OC)c(OC)cc3c1[C@H](C2)N(C)CC3`, in [10], the growth, % of control stood at 13.9%. In assay [4], the cell viability, % of control (lower = more cytotoxic) came out at 146%. Further, the Potency entry in assay [5] and in assay [6] was “inactive” each time. The Potency in assay [11] and in assay [7] was 20.9 µM (active) in each case.

On to `Cc1ccc2c(=O)c3cccc(CC(=O)O)c3oc2c1C`, for which the parasite growth, % of DMSO control in [1] amounted to 95.5%. Also, the parasite growth remaining, % of DMSO control (lower = more inhibition) in [2] was found to be 94%. For the same compound, the parasite growth, % of control (lower = inhibition) in [3] came out at 76.8%. For the same compound, the growth, % of control in [10] was determined as 101%. Also, the cell viability, % of control (lower = more cytotoxic) in assay [4] was 78%. For the same compound, the Potency result in assay [5] was “inactive”. Further, the Potency in assay [11] is 18.7 µM (active).

With `CC1(COc2ccc3c(c2)ncn3-c2ccc3cccc(N4CCC(N)CC4)c3n2)COC1`, in assay [2], the parasite growth remaining, % of DMSO control (lower = more inhibition) is 6.71%. The compound further yielded a parasite growth, % of control (lower = inhibition) in [3] of 14.5%. The same compound had a growth, % of control in [10] of 4.9%. For the same compound, the cell viability, % of control (lower = more cytotoxic) in [4] amounted to 5.87%. In addition, the Potency entry in assay [5], in [6], in [11], in assay [7] and in assay [8] was “inactive” in each case.

Take `Clc1ccc(C2(c3ccc(-c4cn[nH]c4)cc3)CCNCC2)cc1`: the parasite growth, % of DMSO control in [1] stood at 4.5%. Besides, in [2], the parasite growth remaining, % of DMSO control (lower = more inhibition) came to 9.74%. The compound further registered a parasite growth, % of control (lower = inhibition) in [3] of 12.8%. For the same compound, the growth, % of control in [10] is 4.19%. The cell viability, % of control (lower = more cytotoxic) in [4] turned out to be 16.8%. For the same compound, the Potency result in [5] and in [6] was “inactive” throughout. Further, the Potency in [11] was 14.8 µM (active); in assay [12], 23.5 µM (active); in assay [8] it was 20.9 µM (active).

`NC1(C(=O)N[C@@H](CCO)c2ccc(Cl)cc2)CCN(c2ncnc3[nH]ccc23)CC1` gave a parasite growth, % of DMSO control in assay [1] of 32.2%. Further, the parasite growth remaining, % of DMSO control (lower = more inhibition) in [2] amounted to 85.9%. The parasite growth, % of control (lower = inhibition) in assay [3] was 24.5%. In [10], this compound returned a growth, % of control of 97.9%. In assay [4], the cell viability, % of control (lower = more cytotoxic) was 6.91%. Moreover, the Potency entry in assay [5] and in [6] was “inactive” throughout. Besides, the Potency in [11] is 3.72 µM (active); in [7], 16.6 µM (active); in assay [8] it was 16.6 µM (active).

`Cc1nc(NC(=O)N2CCC[C@@H]2C(N)=O)sc1-c1csc(C(C)(C)C)n1`: the parasite growth, % of DMSO control in assay [1] was 16.4%. In assay [2], the parasite growth remaining, % of DMSO control (lower = more inhibition) is 80.7%. In addition, in assay [3], the parasite growth, % of control (lower = inhibition) amounted to 28.5%. The compound also had a growth, % of control in assay [10] of 14.5%. Moreover, the cell viability, % of control (lower = more cytotoxic) in assay [4] was determined as 14.1%. Further, the Potency result in [5] and in assay [6] was “inactive” throughout. Besides, the figures for the Potency in [11], in [7] and in assay [8] were 5.26 µM (active), 6.62 µM (active) and 6.62 µM (active), respectively.
